Consider 9 compounds from PubChem BioAssay (NCI).

Holding throughout (assay): NCI-60 one-dose screen, 48 h (100 = growth as untreated, 0 = no growth, -100 = all killed)
What all share (conditions): 10 µM

Assay [1] relates to DU-145 prostate.
Assay [2] has as its system K-562 leukemia.
The test system of assay [3] is MALME-3M melanoma.
In assay [4] the test system is MDA-MB-231 breast.
For assay [5], the system named is RXF 393 renal.
For assay [6], the system named is SF-268 CNS.
Assay [7] has as its system SF-295 CNS.
Assay [8] has as its system SF-539 CNS.
For assay [9], the system named is UACC-257 melanoma.
Assay [10] has as its system M14 melanoma.
Assay [11] relates to HCT-15 colon.
In assay [12] the test system is HT29 colon.
In assay [13] the test system is SNB-75 CNS.
Assay [14] deals with U251 CNS.
Assay [15] has as its system PC-3 prostate.
Assay [16] concerns SK-MEL-5 melanoma.
The subject of assay [17] is UACC-62 melanoma.
In assay [18] the test system is LOX IMVI melanoma.
In assay [19] the test system is SK-MEL-28 melanoma.
Assay [20] has as its system SNB-19 CNS.

Compounds without any hit were thinned out: in the full panel of roughly 83,000, 20% have a hit.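 Note: values are percent growth. 100 is the growth of untreated cells, values between 100 and 0 indicate rising inhibition; between -100 and 0 indicates cell death.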 Values without a mark were called inactive. Active and inactive are the calls of the source. Rule for the calls: active = growth percent below 10; inactive = the rest.

`COc1ccc(COC(=O)CC(C)C)cc1`: the growth is 107% in [1]; 96.1% in assay [2]; 100% in [3]; 106% in assay [4]; 101% in [5]; 93% in [6]. Moreover, the growth was 97.1% in assay [7]; 96.1% in [8]; 87.7% in assay [9]; 99.6% in assay [10]; 105% in assay [11]; 96.1% in assay [12]. Also, the growth in [13] is 91.9%; in [14], 92.7%; in assay [15], 94.4%; in assay [16], 93.4%; in [17], 99.3%; in assay [18], 97.1%. Besides, in [19], the growth is 110%.

On to `CCN(Cc1ccccc1)C1CCN(Cc2cc(Br)ccc2O)CC1`, for which the growth in assay [1] was 67.4%; in assay [2], 11.6%; in assay [3] it was 42.7%; in assay [4], 26.3%; in assay [5], 48.7%; in assay [6] it was 65.9%. The growth in [7] is 63.8%; in assay [8], 74.8%; in assay [9], 46.1%; in assay [10] it was 46.6%; in [11], 50.1%; in assay [12], 13.3%. For the same compound, the growth in assay [13] is 49.2%; in [14], 43.9%; in assay [15], 45.7%; in [16], 32.1%; in assay [17], 51.7%; in assay [18] it was 54.9%. Further, the growth in [19] is 76.1%.

Regarding `COc1ccc(-c2nsc3c2NC(=O)CC3c2ccc(Cl)cc2)cc1` (stereo unspecified), the growth was 98.4% in assay [1]; 66.6% in [2]; 78% in assay [3]; 94.9% in assay [4]; 105% in assay [5]; 97.2% in [6]. The growth was 79.2% in [7]; 92.5% in assay [8]; 82.5% in [9]; 84.4% in [10]; 86.3% in assay [11]; 89.8% in assay [12]. The growth in assay [13] was 91.2%; in assay [20] it was 95.9%; in assay [14] it was 93.3%; in assay [16], 81.8%; in assay [17], 73.4%; in [18], 90.4%. Moreover, in assay [19], the growth was 103%.

On to `CC(Oc1ccc(Cl)cc1)c1ccccc1` (stereo unspecified), for which the growth in [1] is 107%; in assay [2] it was 101%; in [3], 80.1%; in [4], 105%; in assay [5], 103%; in [6] it was 104%. Moreover, the growth in assay [7] was 96%; in assay [8] it was 102%; in assay [9], 98.9%; in assay [10], 101%; in assay [11], 112%; in assay [12], 106%. For the same compound, the growth in [13] was 97.3%; in assay [20], 99.7%; in assay [14] it was 102%; in [16] it was 100%; in assay [17], 97.6%; in [18] it was 97.5%. Further, the growth in [19] is 106%.

As for `COCCNCC(O)Cn1c2ccc(Cl)cc2c2cc(Cl)ccc21` (stereo unspecified), the growth in [1] was 7.48% (active); in assay [2], -17.1% (active); in assay [3] it was -86.3% (active); in assay [4], -33.1% (active); in [5] it was 3.52% (active); in assay [6], 7.96% (active). The growth in assay [7] was -6.61% (active); in assay [8], -85% (active); in [9], -81% (active); in [10], -87.4% (active); in assay [11], -54.1% (active); in assay [12] it was -15.5% (active). Moreover, the growth was 40.7% in assay [13]; -5.49% (active) in [14]; 8.25% (active) in assay [15]; -96.1% (active) in assay [16]; -73.3% (active) in [17]; -31.4% (active) in assay [18]. Further, the growth in assay [19] is -26.3% (active).

`NC1CCC(Nc2nc(NCc3ccc(-c4ccco4)nc3)c3ncn(C4CCCC4)c3n2)CC1` (stereo unspecified): the growth in assay [1] was 6.46% (active); in assay [2] it was 2.46% (active); in [3], -40.6% (active); in assay [4], 3.81% (active); in assay [5], -50.5% (active); in assay [6], 0.711% (active). For the same compound, the growth in assay [7] was 0.17% (active); in assay [8], -25.7% (active); in assay [9], -8.84% (active); in assay [10], -23.5% (active); in assay [11], 3.49% (active); in assay [12], -21.9% (active). Also, the growth in assay [13] is -46.9% (active); in assay [20] it was 14.2%; in assay [14], 5.19% (active); in assay [16], -6.6% (active); in [17], -31% (active); in [18], -26.2% (active). Moreover, in assay [19], the growth is 0.269% (active).

For the compound `Fc1ccc(-c2cc(C(Cl)Cl)no2)cc1`, the growth is 100% in assay [1]; 128% in assay [2]; 93.3% in assay [3]; 95.1% in [4]; 103% in assay [5]; 100% in assay [6]. Moreover, the growth in [7] is 97.1%; in [8], 106%; in assay [9] it was 120%; in assay [10], 89.3%; in assay [11], 96.9%; in [12], 114%. In addition, the growth in [13] was 72.4%; in assay [20], 94.7%; in [14], 108%; in assay [16], 94.3%; in [17] it was 92.8%; in [18], 101%. Besides, the growth in assay [19] is 109%.

For the compound `Cc1ccc(C2C=C(c3ccc(Cl)cc3)N=C3SC=CN32)c(Br)c1` (stereo unspecified), the growth was 89.1% in assay [1]; 44.9% in [2]; 87.3% in [3]; 90% in [4]; 71.7% in assay [5]; 92% in assay [6]. The growth in assay [7] is 96.1%; in assay [8] it was 89.7%; in assay [9], 103%; in assay [10], 94.4%; in assay [11] it was 75.1%; in [12], 67.9%. The growth in assay [13] is 75.5%; in [14] it was 60.3%; in assay [15], 65.5%; in assay [16], 84.8%; in assay [17], 83.3%; in [18], 55.9%. Also, the growth in assay [19] was 105%.

Regarding `COc1cccc(C(=O)NNc2nc(N3CCN(C4CCCCC4)CC3)nc(N3CCN(C(c4ccccc4)c4ccccc4)CC3)n2)c1`, the growth is 87.5% in [1]; 11.5% in assay [2]; 9.41% (active) in assay [3]; 57.2% in [4]; 64.7% in assay [5]; 51.1% in [6]. Further, the growth in assay [7] was 77.3%; in [8] it was 61.7%; in assay [9], 23.1%; in assay [10], 42.5%; in [11] it was 25.4%; in assay [12], 24%. Besides, the growth in [13] was 63.6%; in assay [20], 47.7%; in [14], 32.6%; in assay [16] it was -85.1% (active); in [17], 39.6%; in assay [18] it was 7.83% (active). In addition, the growth in assay [19] is 64.3%.
